S2 tox: Viability Counterscreen for Primary qHTS for Inhibitors of ATXN expression; S2 cells (HEK-293 line with an ATXN2-luciferase reporter) viability, CellTiter-Fluor protease fluorescence, 24 h; Potency, µM (doses to about 56.7 µM), actives largely listed as cytotoxic; 400,000 compounds, 0.49% hits; AID 651635, 2014; also: nearly all actives have a fitted effect of over 40% in size
ATXN2 expr inh: Primary qHTS for Inhibitors of ATXN expression | HEK-293 ATXN2-luciferase reporter, luminescence, 24 h | Potency, µM (highest dose often 57 µM), most hits filed as inhibitors | 360,000 compounds, 0.72% hits; also: nearly all actives have a fitted effect of over 55% in size
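ATXN2-luciferase reporter cells (luciferase flanked by upstream and downstream ATXN2 gene portions) were treated 24 h at 37 °C with compounds at up to 57 uM. SteadyGlo luminescence gave expression; GF-AFC fluorescence gave viability.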
IL-1B inflam inh: qHTS for Inhibitors of Inflammasome Signaling: IL-1-beta AlphaLISA Primary Screen; AID 743279, 2014; 360,000 compounds, 4.7% hits; THP-1 LPS/ATP IL-1B secretion, AlphaLISA, 16 h; hits give low values; activity change, % at 57.5 µM; in the data active = activity change below about -50%; inconclusive = mostly about -30% to -49%
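THP-1 cells pretreated 1 hr with compounds (up to 57.5 uM final), then stimulated with LPS (250 ng/mL final) plus ATP (1.25 mM final); secreted IL-1B measured by AlphaLISA after 16 hr, decreased signal indicating inhibition.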
USP2a block: qHTS Assay for Inhibitors of Ubiquitin-specific Protease USP2a Using CHOP2 as the Reporter; Ubiquitin carboxyl-terminal hydrolase 2 (Homo sapiens), O75604; USP2 core, Ub-CHOP2 coupled fluorogenic reporter, 485/531; 330,000 compounds, 0.01% hits; Potency, µM (series often up to 38.3 µM), actives largely listed as inhibitors
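USP2 core (10nM final) preincubated 30min RT with compound in 20mM Tris-HCl pH 8.0, 2mM CaCl2, 2mM beta-mercaptoethanol, 0.05% CHAPS; 25nM Ub-CHOP2 plus 25nM reporter substrate added, fluorescence (Ex485/Em531) read after 60min.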
USP1 inh: Inhibitors of USP1/UAF1: Primary Screen; 390,000 compounds, 0.23% hits; AID 743255, 2014; Potency, µM (doses to about 57.1 µM), usual class: inhibitors; recombinant USP1/UAF1, Ub-Rhodamine cleavage fluorescence; Ubiquitin carboxyl-terminal hydrolase 1 (Homo sapiens), O94782; also: nearly all actives have a fitted effect of over 60% in size
Target sequence (O94782 whole entry, looked up): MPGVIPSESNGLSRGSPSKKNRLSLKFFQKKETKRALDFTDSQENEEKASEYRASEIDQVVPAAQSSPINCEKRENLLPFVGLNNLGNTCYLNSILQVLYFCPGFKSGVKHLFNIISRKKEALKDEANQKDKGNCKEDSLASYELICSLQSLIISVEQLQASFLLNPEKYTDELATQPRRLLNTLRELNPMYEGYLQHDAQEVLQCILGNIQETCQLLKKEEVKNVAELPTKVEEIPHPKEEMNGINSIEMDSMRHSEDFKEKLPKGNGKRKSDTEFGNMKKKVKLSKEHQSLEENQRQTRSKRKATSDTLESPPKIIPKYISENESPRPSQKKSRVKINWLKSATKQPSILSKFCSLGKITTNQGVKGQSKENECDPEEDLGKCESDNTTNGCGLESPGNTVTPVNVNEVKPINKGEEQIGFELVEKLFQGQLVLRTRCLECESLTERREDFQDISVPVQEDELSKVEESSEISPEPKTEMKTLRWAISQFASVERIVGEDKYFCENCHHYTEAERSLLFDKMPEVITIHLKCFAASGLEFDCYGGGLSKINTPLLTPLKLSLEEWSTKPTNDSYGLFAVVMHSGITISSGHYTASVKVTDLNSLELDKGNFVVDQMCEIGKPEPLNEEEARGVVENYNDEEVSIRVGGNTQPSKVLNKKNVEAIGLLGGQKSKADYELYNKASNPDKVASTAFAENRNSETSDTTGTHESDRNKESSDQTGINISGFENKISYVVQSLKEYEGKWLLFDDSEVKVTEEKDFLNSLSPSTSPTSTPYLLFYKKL
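High-throughput fluorogenic screen: 1nM USP1/UAF1 complex, Ub-Rho substrate 150nM final, 50mM HEPES pH 7.8 with 0.5mM EDTA, 0.1 mg/ml BSA, 1mM TCEP and 0.01% Tween-20.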
Large screens that a line does not name were inactive. Shown are actives, neighbours in structure and some others; about 4.8% of the full set was active somewhere. Unless noted, calls follow the shape of the dose curve; as a rule, active = well fitted curve in the direction sought with a large enough effect; inconclusive = small, poorly fitted or top-dose-only effect, or another doubt; inactive = no such curve, though single readings can be large; an effect the other way counts as inactive or inconclusive.

Cc1ccc(Nc2nc3ccccc3s2)c(C)c1	IL-1B inflam inh -62
CCOc1ccc(C(=O)Nc2ccc(NC(=O)c3ccccc3)cc2)cc1Br	S2 tox inconclusive
COc1ccc(CC(N)c2csc(NC(=O)NCc3ccccc3)n2)cc1 (centres undefined)	S2 tox inconclusive, ATXN2 expr inh inconclusive (no result: USP2a block, USP1 inh)
COc1cc2nc(N(C)C)c(CNCc3nonc3C)cc2c(OC)c1OC	none (no result: ATXN2 expr inh, IL-1B inflam inh, USP2a block, USP1 inh)
Cc1cccn2c(=O)c3cc(C(=O)NCCCN4CCCC4=O)n(C)c3nc12	IL-1B inflam inh -77, USP1 inh inconclusive (no result: S2 tox)
CC[C@@H](C)[C@@H]1CN([C@@H](C)CN2CCC[C@H]2CN2C(N)=NC[C@@H]2Cc2ccccc2)C(=N)N1CCCC1CCCC1	IL-1B inflam inh -63
COc1ccc2[nH]c3c(c2c1)CCN1C(=O)C(CC(=O)NC(C)(C)C)C[C@H](C(=O)N2CCOCC2)[C@@]31CCC1CCCC1 (some centres undefined)	none
O=C1NC[C@H](Cc2ccc(O)cc2)N(C[C@@H]2CCCN2C[C@H](Cc2ccccc2)N2C[C@H](Cc3ccccc3)N(CC3CCCCCC3)C(=O)C2=O)C1=O	S2 tox inconclusive (no result: USP2a block, USP1 inh)
COc1ccccc1/C=C/C(=O)/C=C/c1ccccc1O	S2 tox inconclusive, ATXN2 expr inh inconclusive, IL-1B inflam inh -98
CC(CCc1ccccc1)NC(=O)C1CCN(S(=O)(=O)c2ccc(F)cc2)CC1 (centres undefined)	IL-1B inflam inh -63.3
CCN1CCN(c2ccc(S(=O)(=O)N3CCCCC3)cc2NC(=O)/C=C/c2ccc(OC(F)F)cc2)CC1	IL-1B inflam inh -84
O=C(Nc1cccc(Cl)c1N1CCOCC1)c1ccc([N+](=O)[O-])o1	none
CCOC(=O)c1cc2c(=O)n3ccccc3nc2n(CCOC)c1=NC(=O)c1c(-c2c(F)cccc2Cl)noc1C	IL-1B inflam inh -55
O=C(NCc1ccccc1C(F)(F)F)C1CC(c2ccccc2[N+](=O)[O-])=NO1 (centres undefined)	none
Nc1c(Cl)cc2c(c1Oc1ccccc1)C(=O)c1ccccc1C2=O	IL-1B inflam inh -71, USP1 inh inconclusive
CCOC(=O)c1cnc(Nc2nc3ccccc3o2)nc1C	ATXN2 expr inh 2.8µM
O=c1oc2ccccc2c(NC2CCCCC2)c1NS(=O)(=O)c1ccc(Br)cc1	S2 tox inconclusive, IL-1B inflam inh -71
OCCN(Cc1ccccc1)c1ncnc2sccc12	USP2a block inconclusive
CNC(=O)c1cnn(-c2nc(N)c3ncn([C@@H]4O[C@H](CO)[C@@H](O)[C@H]4O)c3n2)c1	none (no result: IL-1B inflam inh, USP2a block, USP1 inh)
COc1ccc(-c2oc3ccccc3c2C(=O)Oc2ccccc2)cc1	none
c1ccc2c(c1)oc1c(-c3cccc4nccn34)cccc12	S2 tox inconclusive (no result: USP2a block, USP1 inh)
COc1ccc(NC(=S)N2CCC(Cc3ccccc3)CC2)cc1	IL-1B inflam inh -58
Cc1ccc(-c2nc(Nc3ccc(O)cc3)c3ccccc3n2)cc1	IL-1B inflam inh -87.8
Cc1ccc2[nH]c3c(N4CCCCCC4)ncnc3c2c1	none (no result: S2 tox, ATXN2 expr inh, IL-1B inflam inh, USP1 inh)
CCN1CCN(CC(=O)n2c3c(c4ccccc42)CC(C)CC3)CC1 (centres undefined)	none
FC(F)(F)Oc1ccccc1C(c1nnnn1Cc1ccccc1)N1CCN(C/C=C/c2ccccc2)CC1 (centres undefined)	IL-1B inflam inh -55 (no result: USP2a block, USP1 inh)
CC1=C(C(=O)OC(C)C)C(c2cccs2)NC(=S)N1 (centres undefined)	none
O=C(NCC1CCN(Cc2cccc(Cl)c2)CC1)Nc1ccc(Cl)cc1	S2 tox inconclusive, IL-1B inflam inh -61 (no result: ATXN2 expr inh)
Cc1cc(C)c(S(=O)(=O)/N=C2/C=C(Sc3ncn[nH]3)C(=O)c3ccccc32)cc1C	S2 tox 22.4µM, ATXN2 expr inh 14.1µM, IL-1B inflam inh -88.5, USP1 inh 1.26µM
O=C(Cc1ccccc1F)Nc1cc(S(=O)(=O)N2CCCC2)ccc1Cl	none
COc1cccc(C(=O)Nc2ccc(Oc3cccc(C(F)(F)F)c3)nc2)c1	S2 tox inconclusive, ATXN2 expr inh inconclusive, IL-1B inflam inh -79.6
COc1ccc(Cl)cc1NS(=O)(=O)c1c(C)[nH]c(=O)[nH]c1=O	none
CCCCCCCCNS(=O)(=O)CCNCc1ccc(OC)cc1	IL-1B inflam inh -61 (no result: USP2a block)
C[C@H]1CN([C@@H](C)CO)C(=O)Cc2cc(NC(=O)CCN3CCOCC3)ccc2O[C@@H]1CN(C)Cc1ccc(Oc2ccccc2)cc1	none
CCCCc1ccc(NC(=O)CSc2nc(=O)n(CCCN3CCOCC3)c3c2CCC3)cc1	IL-1B inflam inh -83.2
C=CS(=O)(=O)N(Cc1ccccc1Br)[C@H](CO)Cc1ccccc1	S2 tox 12.6µM, ATXN2 expr inh 15.8µM, IL-1B inflam inh -108.2 (no result: USP2a block)
c1ccc(CN2CCN(c3ncnc4c3[nH]c3ccccc34)CC2)cc1	S2 tox inconclusive, ATXN2 expr inh inconclusive, IL-1B inflam inh -95
NC(=O)N[C@@H](CCC(=O)O)C(=O)O	none (no result: IL-1B inflam inh, USP2a block, USP1 inh)
O=C(/C=C/c1ccc(Cl)cc1Cl)OCC(=O)N1CCCC1	none (no result: ATXN2 expr inh)
CCn1c(=NC(=O)c2ccc3c(c2)OCCO3)sc2c(C)ccc(OC)c21	none (no result: S2 tox, ATXN2 expr inh, IL-1B inflam inh, USP2a block)
COc1cc2c(cc1OC)CN(C(=O)CSC1=NCCS1)CC2	S2 tox inconclusive (no result: ATXN2 expr inh, USP2a block)
O=C(O)c1cc(-c2cccc([N+](=O)[O-])c2)nc2ccccc12	none
CC[C@H](C)[C@@H](CNC)NC[C@@H](Cc1ccc(O)cc1)NCC(C)(C)C	USP1 inh inconclusive
O=S(=O)(CCN1CCOCC1)c1ccccc1	none
CCOc1ccc(C(=O)Nc2ccc(N3CCN(C)CC3)cc2)cc1Br	IL-1B inflam inh -52
CN(C)c1ccc(N=Cc2nc(-c3ccccc3)oc2O)cc1	USP2a block inconclusive
Cc1cccc(CS(=O)(=O)c2ncc(Cl)c(C(=O)Nc3nc4ccc(F)cc4s3)n2)c1	none (no result: IL-1B inflam inh, USP2a block)
NS(=O)(=O)c1ccc(N=Nc2c[nH]c(=O)c(O)c2)cc1	S2 tox 17.8µM, USP1 inh 28.2µM
COc1ccccc1NC(=S)N1CCNC(=O)C1CC(=O)Nc1cccc(C)c1 (centres undefined)	none
CCc1nc2ccc(C(=O)NCCOc3ccc(OC)cc3)cn2c1N(CCC(C)C)CCN(C)C	IL-1B inflam inh -64.4 (no result: USP2a block, USP1 inh)
COC(=O)CNC(=O)c1sc2ncn(CC(=O)Nc3ccc(C)c(Cl)c3)c(=O)c2c1C	IL-1B inflam inh -81
Cc1c(N=Cc2ccc(-c3ccc(Cl)cc3)o2)c(=O)n(-c2ccccc2)n1C	none

Bioassay records as filed in PubChem.
